Unmarked numbers belong to inactive results.
What follows are compounds tested on Plasmodium falciparum NF54-HGL (transmission to Anopheles stephensi) (assay: percentage of barcode signal found in uninfected mosquitoes (transmission-blocking activity); higher = stronger blocking of transmission to mosquito, active = 80 or more). Settings: 20 µM; gametocyte preincubation time 24 h; readout time post-feed 8 days.
Method: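 The mixture was fed to Anopheles stephensi in 96-well plates as blood meals tagged with DNA-barcoded Asaia bacteria. Eight days later, mosquitoes were classed infected or uninfected by luminescence (mean + 5 SD of unfed controls). Barcodes were quantified by Luminex MagPlex-TAG in the pooled uninfected and infected Asaia cultures, background-corrected, and the score is % of barcode signal in uninfected mosquitoes = 100*Iu/(Iu+Ii).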

| Compound | percentage of barcode signal found in uninfected mosquitoes |
| --- | --- |
| Cc1ccc(S(=O)(=O)n2cc(-c3ccnc(N)c3)c3cc(Br)cnc32)cc1 | 1.79% |
| O=[N+]([O-])c1cn2c(n1)OC[C@@H](OCc1ccc(OC(F)(F)F)cc1)C2 | 17% |
| CNc1cc(C)nc(C2CN(C(=O)c3n[nH]c4ccccc34)CCO2)c1 (stereo not given) | 35.5% |
| O=C(Nc1ccccc1)c1ccc(-c2cc3ccncc3cc2OC2CCNCC2)s1 | 82.7% (active) |
| Cc1cc(NCCc2ccccc2)nc(NC(=N)Nc2ccc(Cl)cc2)n1 | 75.8% |
| CN1CCN(S(=O)(=O)c2ccc(-c3ccc4c(Nc5ccc6nn[nH]c6c5)ccnc4c3)cc2)CC1 | 3.18% |
| CC(=O)N1CCc2cc3nc(C)cc(C)c3cc21 | 5.33% |
| CC(C)C(Oc1cccc2ccccc12)C(=O)O (stereo not given) | 20% |
| CCCc1ccc(S(=O)(=O)Nc2ccc(CN3CCN(CC4CC4)CC3)cc2)cc1 | 9.2% |
| O=C(OCc1ccccc1)N1CCC(c2cc(-c3ccncc3)c(-c3ccc(F)cc3)[nH]2)CC1 | 16.8% |
| Cc1ccccc1C(=O)N1N=C(Nc2ccccc2)SC1(C)C | -0.332% |
| Cc1cc(C)nc(-n2nc(C)cc2Nc2ccccc2)n1 | 80.5% (active) |
| COc1cc(C2=NCCN2)ccc1-c1cn(-c2cccc(C3=NCCN3)c2)nn1 | 46% |
| COc1ccc2nc(C)cc(OCC(=O)NCc3ccccc3)c2c1 | 2.14% |
| CCS(=O)(=O)N(Cc1ccco1)Cc1cc2ccc(C)cc2nc1O | -1.14% |
